Compound activity (PubChem BioAssay)
DT40 TDP1 CPT = growth inhibition of DT40 Tdp1-/-;hTDP1 cells with camptothecin (screen for TDP1 inhibitors); AID 686979; 420,000 tested, 12% active; chicken DT40 Tdp1-/-;hTDP1 cells + 20 nM CPT, ATP luminescence, 48 h; Potency, µM (highest dose often 46.2 µM), for the others: at the top dose activity change, negative = growth inhibition, usual class: inhibitors; also: potency is read from the fitted curve at half-maximal effect; % is scaled to controls: 0 for no effect and ±100 for the full control effect; nearly all actives have a fitted effect of over 55% in size
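Chicken DT40 Tdp1-/- cells stably complemented with human TDP1 were seeded at 400 cells/well in medium containing 20 nM camptothecin, exposed to pin-transferred compounds, and grown at 37 °C for at least 48 hr. Viability was read as ATP luminescence.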
D3 antag = D3 dopamine receptor (human) antagonism; P35462; 360,000 tested, 2.5% active; D3R cells, DiscoveRx beta-arrestin luminescence, antagonist mode; hits give low values; max response, negative = inhibition, %; AID 652054; in the data active = max response below about -50%; inconclusive = no clear call, values can overlap the other calls; also: % is scaled to controls: 0 for no effect and ±100 for the full control effect
Target sequence (P35462 whole entry, looked up): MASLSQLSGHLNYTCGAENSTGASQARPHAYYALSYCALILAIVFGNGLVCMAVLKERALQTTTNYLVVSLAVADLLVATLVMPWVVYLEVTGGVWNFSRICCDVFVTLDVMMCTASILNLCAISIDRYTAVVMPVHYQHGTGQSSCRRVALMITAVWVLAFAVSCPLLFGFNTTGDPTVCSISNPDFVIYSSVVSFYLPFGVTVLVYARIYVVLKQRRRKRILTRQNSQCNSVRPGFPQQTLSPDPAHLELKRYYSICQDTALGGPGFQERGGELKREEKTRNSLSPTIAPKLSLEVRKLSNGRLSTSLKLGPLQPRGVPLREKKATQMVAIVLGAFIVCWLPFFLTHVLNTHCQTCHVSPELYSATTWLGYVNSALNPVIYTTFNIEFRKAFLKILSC
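Cells plated overnight at 1500 cells/well, then exposed to library compounds with dopamine controls for 90 minutes at 37 degrees C. DiscoveRx reagent added for 30–60 minutes at room temperature; luminescence read, quantitative HTS format.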
DT40 TDP1 no CPT = qHTS for Inhibitors of human tyrosyl-DNA phosphodiesterase 1 (TDP1): qHTS in cells in absence of CPT; AID 686978, 2013; Potency, µM (highest dose often 46.2 µM), for the others: at the top dose activity change, negative = growth inhibition, most hits filed as inhibitors; 420,000 tested, 15% active; DT40 Tdp1-/- hTDP1 cells, no CPT, ATP luminescence, 48 h; also: potency is read from the fitted curve at half-maximal effect; % is scaled to controls: 0 for no effect and ±100 for the full control effect; nearly all actives have a fitted effect of over 55% in size
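Luminescent ATP content (CellTiter-Glo) served as the growth readout. Knockout chicken DT40 cells expressing human TDP1 were exposed to compounds without camptothecin for a minimum 48 hr at 37 °C.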
D3 ag = agonists of human D3 dopamine receptor; P35462; D3R DiscoveRx beta-arrestin cells, luminescence, 90 min; max activation, %; 410,000 tested, 0.58% active; AID 652048; in the data active = max activation above about 30%; also: 0% is about no effect
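Agonist mode: compounds and dopamine controls were applied to plated cells for 90 min at 37 degrees C after an overnight attachment at 1500 cells/well. Luminescent read-out followed 30 - 60 minutes at room temperature with DiscoveRx detection reagent.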
IL1B secr inh = blocks inflammasome-driven IL-1 beta release; THP-1 LPS/ATP IL-1B secretion, AlphaLISA, 16 h; hits give low values; activity change, % at 57.5 µM; 360,000 tested, 4.7% active; in the data active = activity change below about -50%; inconclusive = mostly about -30% to -49%; also: % is scaled to controls: 0 for no effect and ±100 for the full control effect
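THP-1 cells pretreated 1 hr with compounds (up to 57.5 uM final), then stimulated with LPS (250 ng/mL final) plus ATP (1.25 mM final); secreted IL-1B measured by AlphaLISA after 16 hr, decreased signal indicating inhibition.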
ClpP mod = qHTS Assay for Activators of ClpP | ATP-dependent Clp protease proteolytic subunit (Bacillus subtilis (strain 168)), P80244 | purified B. subtilis ClpP, FRET peptide cleavage, 20 min | Potency, µM (series often up to 57.5 µM), without a hit: at the highest dose activity change, negative = active | 340,000 tested, 1.9% active; active = well fitted falling curve with a large enough effect; inconclusive = small, poorly fitted or top-dose-only effect; inactive = no such curve, though single readings can be large or run the other way; also: potency is read from the fitted curve at half-maximal effect; the source files actives as falling curves though it sought activators and does not explain the sign; nearly all actives have a fitted effect of over 65% in size
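ClpP 10 microg/mL final, pH 8 Tris/KCl buffer with BSA, glycerol, Tween-20; compound pinned in; FRET-FV substrate; RT 20 min; Ex320/Em430; ΔFRET vs ADEP 5.8 microM, DMSO, no enzyme.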
Active calls of the source: *; u = inconclusive; x = no result given; [ ] = another dose, or the depositor's remark. Most compounds without a hit are left out; they make up all but 21% or so of the library. Unless noted, calls follow the shape of the dose curve; as a rule, active = well fitted inhibition curve with a large enough effect; inconclusive = small, poorly fitted or top-dose-only effect; inactive = flat fitted curve, though single readings scatter.

SMILES	DT40 TDP1 CPT	D3 antag	DT40 TDP1 no CPT	D3 ag	IL1B secr inh	ClpP mod
COc1cc2nc(SCc3ccc(C)cc3)n3nc(CCn4nc(C)cc4C)nc3c2cc1OC	24%	x	1%	-9	x	0%
CC(C)(C)NC(=O)COC(=O)c1c2c(nc3ccccc13)CCC2	u	44	9.2µM*	14	22	x
CC(C)(C)C(=O)NC(=S)NNC(=O)c1ccc(Cl)cc1Cl	u	-8	5.8µM*	6	98	x
CCCN(CC(=O)Nc1ccccc1C)C(=O)c1ccc(C)c(S(=O)(=O)N2CCCCC2)c1	-14%	-2	-29%	-1	-18	1%
CC(=O)Nc1nc2ccc(NC(=O)c3ccco3)cc2s1	u	17	18µM*	3	-25	0%
Fc1ccccc1N1CCN(c2ncnc3[nH]ncc23)CC1	15µM*	-20	u	-6	-14	u
O=C(/C=C/c1ccccc1)Nc1cccc(C(=O)N2CCCC2)c1	u	47	-20%	8	-12	1%
COc1ccc(-c2cc(-c3ccc(OC)c(OC)c3)n[nH]2)c(O)c1	26µM*	-21	21µM*	-5	-7	-6%
CCOC(=O)Nc1ccc2nc(N3CCCCCC3)sc2c1	3.7µM*	-9	2.6µM*	-2	46	0%
CCN(C(=O)c1cc2c(Cl)nc3ccc(C)cc3c2s1)c1cc(OC)ccc1OC	u	x	15µM*	-2	x	0%
CSc1ccccc1OCc1cc(C(=O)N2CCc3c(Cl)cccc3C2)no1	23µM*	9	u	32*	u	x
O=C(NCCCN1CCc2ccccc2C1)C1CCN(S(=O)(=O)N2CCCC2)CC1	0%	-80*	-19%	-28	35	-2%
CC(C)C(=O)NNC(=O)c1ccccn1	u	3	u	-8	0	2%
Cc1ccc(OCc2nnc(SCc3ccc(C#N)cc3)n2-c2ccc(C)cc2)cc1	u	-14	16µM*	-23	-19	-1%
Cc1ccccc1-n1c(/C=C/c2c(C)n(C)c3ccccc23)nc2ccccc2c1=O	6.5µM*	x	8.2µM*	7	x	1%
CCOC(=O)c1c(CN2CCCCC2C)oc2ccc(OC)cc12 (configuration not stated)	21µM*	-24	u	-12	-4	-13%
Cc1ccc(C(=O)Nc2cccc(C(F)(F)F)c2)cc1Nc1cnccn1	23µM*	-17	16µM*	-8	11	-5%
COc1cc(/C=C2\COC/C(=C\c3cc(OC)c(OC)c(OC)c3)C2=O)cc(OC)c1OC	1.2µM*	-63*	0.58µM*	-12	-99*	x
CCc1nn(CC(=O)NCCc2ccc(SC)cc2)c(=O)c2cc3sccc3n12	-8%	x	-3%	-20	x	-13%
O=S(=O)(NCC1CCCO1)c1ccccc1 (configuration not stated)	-5%	-20	6%	-8	12	2%
N#C/C(=C/c1ccc(N2CCCCC2)o1)C(=O)Nc1ccc(Cl)cc1	u	16	u	2	-13	4%
CN(C)c1ccc(C(=O)C(=O)N2CCN(c3ccccc3)CC2)cc1	u	14	u	1	-2	-2%
COc1ccc(CNC(=O)CN(c2ccccc2)S(=O)(=O)N(C)C)cc1	-13%	-5	-12%	1	-3	1%
